Columns and labels:
Experiment in all cases: log2 ratio of Biotin-Ahx-Ub-VS probe labelling (fragment/DMSO); higher = less target engagement (more negative = stronger competition), active = hit call of the paper (q ≤ 0.05, log2 ratio ≤ -1)
Details in all cases: compound concentration: 200 uM; treatment time: 3 h
USP34 = USP34 (UniProt Q70CQ2)
How it was run: (§1)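 Each value is an average log2 ratio of fragment to vehicle, tested by unpaired t-test. The underlying Spectronaut label-free quantities were global-median-normalised, and only proteins with ≥2 unique peptides were included. Triplicate HEK293T lysate samples (495 µg) were exposed to fragment at 200 µM or vehicle for 3 h, then to Biotin-Ahx-Ub-VS at 0.5 µM final for 1 h, before NeutrAvidin enrichment of labelled DUBs, LysC and trypsin digestion, and diaPASEF LC-MS/MS.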

USP36 = target: T1, USP36 (UniProt Q9P275)
T1 sequence (whole entry): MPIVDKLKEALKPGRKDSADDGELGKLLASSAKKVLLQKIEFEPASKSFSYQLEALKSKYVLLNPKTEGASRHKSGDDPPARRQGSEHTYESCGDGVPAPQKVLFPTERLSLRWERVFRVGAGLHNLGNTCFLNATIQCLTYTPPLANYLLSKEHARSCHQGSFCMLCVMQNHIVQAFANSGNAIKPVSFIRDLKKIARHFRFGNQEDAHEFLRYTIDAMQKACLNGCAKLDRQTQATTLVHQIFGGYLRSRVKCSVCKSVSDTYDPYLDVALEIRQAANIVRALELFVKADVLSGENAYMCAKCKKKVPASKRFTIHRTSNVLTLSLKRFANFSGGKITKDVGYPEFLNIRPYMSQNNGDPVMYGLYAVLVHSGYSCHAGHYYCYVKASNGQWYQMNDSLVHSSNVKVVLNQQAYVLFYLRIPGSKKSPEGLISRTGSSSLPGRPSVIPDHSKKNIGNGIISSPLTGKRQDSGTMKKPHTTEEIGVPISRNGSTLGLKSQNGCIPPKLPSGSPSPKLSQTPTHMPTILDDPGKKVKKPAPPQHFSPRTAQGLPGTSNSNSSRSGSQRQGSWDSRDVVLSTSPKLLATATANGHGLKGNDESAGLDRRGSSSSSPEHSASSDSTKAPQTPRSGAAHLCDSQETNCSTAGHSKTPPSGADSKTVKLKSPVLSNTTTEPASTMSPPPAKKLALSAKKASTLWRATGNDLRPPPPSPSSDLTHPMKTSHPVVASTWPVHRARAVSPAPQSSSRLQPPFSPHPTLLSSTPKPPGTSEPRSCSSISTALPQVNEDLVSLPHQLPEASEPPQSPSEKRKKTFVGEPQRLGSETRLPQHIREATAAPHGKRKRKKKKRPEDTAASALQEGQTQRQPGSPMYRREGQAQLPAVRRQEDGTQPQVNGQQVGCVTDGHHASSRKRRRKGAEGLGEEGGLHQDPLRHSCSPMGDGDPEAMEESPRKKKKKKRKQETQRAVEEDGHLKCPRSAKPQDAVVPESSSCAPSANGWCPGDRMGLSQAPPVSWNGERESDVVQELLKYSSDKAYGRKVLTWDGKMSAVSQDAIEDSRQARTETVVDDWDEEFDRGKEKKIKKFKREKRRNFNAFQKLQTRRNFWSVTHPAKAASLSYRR
How it was run: as §1

USP38 = target: T2, USP38 (UniProt Q8NB14)
T2 sequence (whole entry): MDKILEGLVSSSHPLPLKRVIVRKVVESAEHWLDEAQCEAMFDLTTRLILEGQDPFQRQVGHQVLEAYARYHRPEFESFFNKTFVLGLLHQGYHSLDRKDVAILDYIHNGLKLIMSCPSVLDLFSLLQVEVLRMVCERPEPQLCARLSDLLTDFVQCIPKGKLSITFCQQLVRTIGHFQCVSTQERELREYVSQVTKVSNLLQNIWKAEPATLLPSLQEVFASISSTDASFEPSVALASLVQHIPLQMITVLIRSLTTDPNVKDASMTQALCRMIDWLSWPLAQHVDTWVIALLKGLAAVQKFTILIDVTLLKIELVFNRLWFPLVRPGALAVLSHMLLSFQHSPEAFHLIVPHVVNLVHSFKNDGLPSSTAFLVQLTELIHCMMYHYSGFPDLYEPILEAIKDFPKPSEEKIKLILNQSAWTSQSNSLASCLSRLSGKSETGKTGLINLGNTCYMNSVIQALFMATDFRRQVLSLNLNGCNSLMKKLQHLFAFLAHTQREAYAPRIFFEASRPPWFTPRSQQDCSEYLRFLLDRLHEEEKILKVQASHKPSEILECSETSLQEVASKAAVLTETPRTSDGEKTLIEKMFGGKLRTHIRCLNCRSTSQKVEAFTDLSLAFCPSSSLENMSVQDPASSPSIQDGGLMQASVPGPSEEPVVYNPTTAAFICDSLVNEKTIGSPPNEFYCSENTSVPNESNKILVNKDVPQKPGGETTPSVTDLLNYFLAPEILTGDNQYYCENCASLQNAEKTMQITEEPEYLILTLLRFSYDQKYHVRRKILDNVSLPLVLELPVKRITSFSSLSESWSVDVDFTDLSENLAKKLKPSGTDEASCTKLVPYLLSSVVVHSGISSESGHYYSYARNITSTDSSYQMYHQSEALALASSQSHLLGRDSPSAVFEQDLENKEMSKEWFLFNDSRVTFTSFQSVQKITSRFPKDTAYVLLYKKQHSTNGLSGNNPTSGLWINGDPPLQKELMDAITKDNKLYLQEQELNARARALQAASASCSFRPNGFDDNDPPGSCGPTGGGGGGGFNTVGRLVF
How it was run: as §1

USP39 = target: T3, USP39 (UniProt Q53GS9)
T3 sequence (whole entry): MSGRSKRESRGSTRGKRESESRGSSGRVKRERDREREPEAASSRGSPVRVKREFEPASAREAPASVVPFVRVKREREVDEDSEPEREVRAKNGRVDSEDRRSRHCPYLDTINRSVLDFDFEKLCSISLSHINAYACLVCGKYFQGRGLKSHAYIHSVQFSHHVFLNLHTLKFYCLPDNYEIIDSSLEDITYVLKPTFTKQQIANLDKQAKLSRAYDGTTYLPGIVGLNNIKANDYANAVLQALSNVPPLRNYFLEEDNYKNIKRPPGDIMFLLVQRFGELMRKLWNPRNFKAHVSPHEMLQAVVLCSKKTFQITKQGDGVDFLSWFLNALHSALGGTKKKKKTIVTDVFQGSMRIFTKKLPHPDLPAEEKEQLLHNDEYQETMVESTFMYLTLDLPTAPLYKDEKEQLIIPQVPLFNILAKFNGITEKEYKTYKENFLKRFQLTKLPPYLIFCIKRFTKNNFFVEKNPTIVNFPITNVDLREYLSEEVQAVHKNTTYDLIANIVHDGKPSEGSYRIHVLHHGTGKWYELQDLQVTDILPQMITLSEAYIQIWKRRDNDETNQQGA
How it was run: as §1

USP4 = target: T4, USP4 (UniProt Q13107)
T4 sequence (whole entry): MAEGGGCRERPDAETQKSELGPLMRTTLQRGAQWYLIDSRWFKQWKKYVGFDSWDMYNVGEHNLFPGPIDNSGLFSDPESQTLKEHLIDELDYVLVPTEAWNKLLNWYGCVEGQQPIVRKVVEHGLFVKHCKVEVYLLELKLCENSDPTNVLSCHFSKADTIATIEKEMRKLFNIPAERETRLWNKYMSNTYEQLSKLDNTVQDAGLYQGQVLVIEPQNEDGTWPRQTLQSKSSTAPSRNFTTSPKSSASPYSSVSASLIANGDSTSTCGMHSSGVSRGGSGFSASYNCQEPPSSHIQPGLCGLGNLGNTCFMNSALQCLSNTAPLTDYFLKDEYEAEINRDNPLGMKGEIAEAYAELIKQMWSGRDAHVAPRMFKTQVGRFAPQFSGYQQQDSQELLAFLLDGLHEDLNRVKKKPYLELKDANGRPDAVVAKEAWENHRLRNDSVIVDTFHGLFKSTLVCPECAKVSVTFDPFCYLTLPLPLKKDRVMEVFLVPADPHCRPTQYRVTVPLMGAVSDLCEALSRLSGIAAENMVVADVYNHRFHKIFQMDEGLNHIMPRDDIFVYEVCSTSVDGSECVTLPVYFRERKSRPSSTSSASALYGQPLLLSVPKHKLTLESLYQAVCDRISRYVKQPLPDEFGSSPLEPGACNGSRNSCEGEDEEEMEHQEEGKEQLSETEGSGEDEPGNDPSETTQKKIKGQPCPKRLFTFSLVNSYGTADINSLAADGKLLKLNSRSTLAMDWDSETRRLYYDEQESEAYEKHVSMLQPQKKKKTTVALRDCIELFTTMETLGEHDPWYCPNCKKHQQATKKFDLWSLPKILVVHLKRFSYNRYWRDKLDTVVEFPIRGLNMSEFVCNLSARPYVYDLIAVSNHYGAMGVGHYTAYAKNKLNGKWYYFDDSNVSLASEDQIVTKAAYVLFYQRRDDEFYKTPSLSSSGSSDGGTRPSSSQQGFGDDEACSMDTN
How it was run: as §1

Measured: log2 ratio of Biotin-Ahx-Ub-VS probe labelling

Sequence of USP34 (Q70CQ2 whole entry, the tested form may be a part): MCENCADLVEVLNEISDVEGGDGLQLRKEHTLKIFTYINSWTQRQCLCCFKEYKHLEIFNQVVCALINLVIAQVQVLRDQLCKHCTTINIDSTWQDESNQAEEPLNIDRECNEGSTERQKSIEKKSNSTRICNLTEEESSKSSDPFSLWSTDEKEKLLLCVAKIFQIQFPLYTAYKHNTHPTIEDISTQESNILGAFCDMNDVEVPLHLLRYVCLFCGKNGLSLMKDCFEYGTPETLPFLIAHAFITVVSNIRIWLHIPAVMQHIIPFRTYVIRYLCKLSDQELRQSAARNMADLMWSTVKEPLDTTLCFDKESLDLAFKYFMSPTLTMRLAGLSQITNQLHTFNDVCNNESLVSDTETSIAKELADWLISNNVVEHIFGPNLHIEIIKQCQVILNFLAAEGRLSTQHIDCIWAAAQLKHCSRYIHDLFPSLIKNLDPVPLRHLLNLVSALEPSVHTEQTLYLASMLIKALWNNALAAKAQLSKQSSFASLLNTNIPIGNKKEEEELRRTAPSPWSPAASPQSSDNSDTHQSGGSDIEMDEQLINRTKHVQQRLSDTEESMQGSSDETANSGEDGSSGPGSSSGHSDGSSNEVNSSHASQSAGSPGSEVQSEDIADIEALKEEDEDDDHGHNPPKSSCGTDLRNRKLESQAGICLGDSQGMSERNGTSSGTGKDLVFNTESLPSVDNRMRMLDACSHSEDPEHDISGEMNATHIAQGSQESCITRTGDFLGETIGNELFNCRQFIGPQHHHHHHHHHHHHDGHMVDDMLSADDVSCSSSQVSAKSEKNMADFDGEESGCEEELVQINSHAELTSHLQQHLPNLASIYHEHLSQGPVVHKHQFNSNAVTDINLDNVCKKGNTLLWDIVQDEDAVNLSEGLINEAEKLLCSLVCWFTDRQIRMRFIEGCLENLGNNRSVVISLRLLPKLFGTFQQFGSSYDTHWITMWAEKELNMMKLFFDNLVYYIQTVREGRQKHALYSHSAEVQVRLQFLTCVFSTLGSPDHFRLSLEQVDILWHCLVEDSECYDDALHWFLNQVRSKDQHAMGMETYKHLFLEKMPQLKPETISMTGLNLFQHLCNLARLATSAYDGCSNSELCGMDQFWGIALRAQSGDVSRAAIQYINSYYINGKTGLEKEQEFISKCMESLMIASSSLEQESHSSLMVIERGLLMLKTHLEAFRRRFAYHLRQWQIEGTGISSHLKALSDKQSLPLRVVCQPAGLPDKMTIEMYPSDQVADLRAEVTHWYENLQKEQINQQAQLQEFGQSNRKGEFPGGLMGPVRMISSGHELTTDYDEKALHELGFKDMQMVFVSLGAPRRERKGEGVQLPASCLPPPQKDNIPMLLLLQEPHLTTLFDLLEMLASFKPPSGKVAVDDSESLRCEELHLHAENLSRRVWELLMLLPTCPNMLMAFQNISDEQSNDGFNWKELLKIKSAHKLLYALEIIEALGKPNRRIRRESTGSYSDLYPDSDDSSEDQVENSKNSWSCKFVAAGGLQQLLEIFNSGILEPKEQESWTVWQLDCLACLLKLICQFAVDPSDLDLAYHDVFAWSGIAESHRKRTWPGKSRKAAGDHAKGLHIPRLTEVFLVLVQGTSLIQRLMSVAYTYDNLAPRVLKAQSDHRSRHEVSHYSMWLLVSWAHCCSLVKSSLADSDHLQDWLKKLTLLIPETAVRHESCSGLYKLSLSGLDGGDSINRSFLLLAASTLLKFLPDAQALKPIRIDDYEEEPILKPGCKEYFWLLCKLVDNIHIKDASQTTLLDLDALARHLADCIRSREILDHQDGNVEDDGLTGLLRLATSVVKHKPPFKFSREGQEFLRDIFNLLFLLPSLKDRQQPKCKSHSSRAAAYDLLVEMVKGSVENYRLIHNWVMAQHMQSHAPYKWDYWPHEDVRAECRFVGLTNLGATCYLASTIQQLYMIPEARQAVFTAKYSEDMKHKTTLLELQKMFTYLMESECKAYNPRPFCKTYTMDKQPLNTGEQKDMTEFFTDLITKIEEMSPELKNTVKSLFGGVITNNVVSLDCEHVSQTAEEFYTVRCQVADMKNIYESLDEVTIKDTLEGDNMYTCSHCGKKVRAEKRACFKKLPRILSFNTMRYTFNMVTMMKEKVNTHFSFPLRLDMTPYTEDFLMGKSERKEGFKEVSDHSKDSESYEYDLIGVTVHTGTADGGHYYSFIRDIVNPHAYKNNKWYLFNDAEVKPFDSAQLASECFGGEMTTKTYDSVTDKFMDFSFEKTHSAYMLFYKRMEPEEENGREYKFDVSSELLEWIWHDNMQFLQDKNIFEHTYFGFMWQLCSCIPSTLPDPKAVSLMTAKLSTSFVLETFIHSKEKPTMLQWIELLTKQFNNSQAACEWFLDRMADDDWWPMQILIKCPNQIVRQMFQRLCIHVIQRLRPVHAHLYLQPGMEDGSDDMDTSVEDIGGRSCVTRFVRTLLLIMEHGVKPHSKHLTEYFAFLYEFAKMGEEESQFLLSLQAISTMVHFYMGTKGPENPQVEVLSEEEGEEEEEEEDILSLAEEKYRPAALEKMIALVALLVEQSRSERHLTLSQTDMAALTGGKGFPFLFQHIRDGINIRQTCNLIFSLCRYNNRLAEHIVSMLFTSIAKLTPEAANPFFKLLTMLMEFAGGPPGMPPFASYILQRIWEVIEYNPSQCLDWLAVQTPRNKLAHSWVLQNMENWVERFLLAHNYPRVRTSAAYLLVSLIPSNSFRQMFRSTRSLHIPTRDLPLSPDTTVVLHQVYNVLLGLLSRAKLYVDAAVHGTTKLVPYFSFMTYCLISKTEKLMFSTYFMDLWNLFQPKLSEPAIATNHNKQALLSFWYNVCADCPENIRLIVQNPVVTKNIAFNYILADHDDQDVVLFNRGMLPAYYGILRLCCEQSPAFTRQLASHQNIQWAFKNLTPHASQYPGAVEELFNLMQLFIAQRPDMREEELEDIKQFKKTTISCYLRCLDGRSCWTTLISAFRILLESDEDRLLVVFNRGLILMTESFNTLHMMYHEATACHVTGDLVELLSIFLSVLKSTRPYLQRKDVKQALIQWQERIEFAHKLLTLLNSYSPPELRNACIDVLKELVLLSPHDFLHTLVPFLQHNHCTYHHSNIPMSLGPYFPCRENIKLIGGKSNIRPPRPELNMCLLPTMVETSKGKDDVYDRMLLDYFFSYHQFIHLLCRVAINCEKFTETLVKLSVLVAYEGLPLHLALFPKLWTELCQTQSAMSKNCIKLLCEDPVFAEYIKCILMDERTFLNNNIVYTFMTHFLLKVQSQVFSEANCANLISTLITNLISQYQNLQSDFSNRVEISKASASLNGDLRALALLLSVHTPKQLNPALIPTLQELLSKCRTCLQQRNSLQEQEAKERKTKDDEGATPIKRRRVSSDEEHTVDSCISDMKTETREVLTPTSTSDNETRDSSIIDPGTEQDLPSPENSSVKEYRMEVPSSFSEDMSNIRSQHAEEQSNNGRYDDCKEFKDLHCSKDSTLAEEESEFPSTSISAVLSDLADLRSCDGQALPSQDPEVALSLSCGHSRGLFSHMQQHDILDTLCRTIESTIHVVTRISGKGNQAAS

O=C(CCl)NCCc1ccc(F)cc1
inactive: USP34 -0.0755 | USP36 0.207 | USP38 0.0565 | USP39 0.108 | USP4 -0.11
